Data reported in PubChem BioAssay (Tox21).
Several values for one entry are separate records, joined by “and”; a condition that tells them apart may be missing. Equal entries are not always repeated. Records with an inconclusive call do not appear. Entries that show only a call come without a potency. Activity calls are given as the source filed them. Unless noted, the call rests on the fitted dose curve; in most records, active means well fitted curve in the direction sought with a large enough effect in the repeat runs; inconclusive means weak or mixed curves; inactive means no such curve, though single readings can be large; an effect the other way counts as inactive or inconclusive.

Experiment: qHTS assay to identify small molecule agonists of the sonic hedgehog signaling (Shh) pathway - cell viability counter screen (AID 1259366); further: nearly all actives have a fitted effect of over 50% in size; further: potency means the concentration at half of the fitted maximal effect
Conditions: NIH/3T3 Gli1-Luc viability, CellTiter-Fluor, 24 h; series mostly up to 92.4 µM
In short: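 Cells are plated at 2,000 per well and left 4hr at 37C, 5% CO2 before compound addition. After 23hr of treatment, CellTiter-Fluor reagent is added for 1hr at 37C and fluorescence is measured.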
In the case of `C#CCO`, the Potency is reported as “inactive”.
For `CC(=O)[O-].CC(=O)[O-].O.O.[Zn+2]`, the Potency was “inactive”.
In the case of `COC(=O)c1ccccc1S(=O)(=O)NC(=O)Nc1nc(C)nc(OC)n1`, the Potency is reported as “inactive”.
In the case of `CCOC(=O)CCN(SN(C)C(=O)Oc1cccc2c1OC(C)(C)C2)C(C)C`, the Potency is reported as “inactive”.
With `[Cl-].[Cl-].[Sn+2]` the Potency was “inactive”.
For `CCn1cc[n+](C)c1` (tested in a mixture with another compound), the Potency was “inactive”.
With `CCCCn1cc[n+](C)c1` (tested in a mixture with another compound) the Potency was “inactive”.
In the case of `C#CCC1=C(C)C(OC(=O)C2C(C=C(C)C)C2(C)C)CC1=O` (stereo not drawn), the Potency is reported as “inactive”.
For `CO/N=C(/C1=NOCCO1)c1ccccc1Oc1ncnc(Oc2ccccc2Cl)c1F`, the Potency was “inactive”.
With `CC(C)C(Nc1ccc(C(F)(F)F)cc1Cl)C(=O)OC(C#N)c1cccc(Oc2ccccc2)c1` (stereo not drawn) the Potency was “inactive”.
With `CC1(C)C(C=C(Cl)Cl)C1C(=O)OC(C#N)c1ccc(F)c(Oc2ccccc2)c1` (stereo not drawn) the Potency was “inactive”.
In the case of `CCOP(=O)(OCC)Oc1cc(C)nc(C(C)C)n1`, the Potency is reported as “inactive”.
With `Clc1ccc(C(Cl)(Cl)Cl)cc1Cl` the Potency was “inactive”.
With `Cc1c([N+](=O)[O-])cc2c(c1[N+](=O)[O-])C(C)(C)CC2(C)C` the Potency was “inactive”.
With `CCC1COC(Cn2cncn2)(c2ccc(Cl)cc2Cl)O1` (stereo not drawn) the Potency was “inactive”.
For `CCCN`, the Potency was “inactive”.
In the case of `CSSC`, the Potency is reported as “inactive”.
For `C#CC1(O)CCCCC1`, the Potency was “inactive”.
In the case of `CN=C=O`, the Potency is reported as “inactive”.
In the case of `CNC(=O)CSP(=O)(OC)OC`, the Potency is reported as “inactive”.
In the case of `CN`, the Potency is reported as “inactive”.
In the case of `CCCCON=O`, the Potency is reported as “inactive”.
In the case of `CCCCC(CC)COC(=O)OOC(C)(C)C` (stereo not drawn), the Potency is reported as “inactive”.
In the case of `Nc1cc(Cl)ccc1Cl`, the Potency is reported as “inactive”.
For `CSC1=N[C@@](C)(c2ccccc2)C(=O)N1Nc1ccccc1`, the Potency was “inactive”.
In the case of `CCCC[N+]1(C)CCCC1` (tested in a mixture with another compound), the Potency is reported as “inactive”.
With `CCC(C)Nc1c([N+](=O)[O-])cc(C(C)(C)C)cc1[N+](=O)[O-]` (stereo not drawn) the Potency was “inactive”.
In the case of `C=CCOC(=O)c1ccccc1N`, the Potency is reported as “inactive”.
With `CCOP(=S)(OCC)SC(CCl)N1C(=O)c2ccccc2C1=O` (stereo not drawn) the Potency was “inactive”.
In the case of `C[C@]12Cc3cn[nH]c3C[C@@H]1CC[C@@H]1[C@@H]2CC[C@@]2(C)[C@H]1CC[C@]2(C)O`, the Potency is reported as “inactive”.
With `CC(=O)[O-].CC(=O)[O-].O.O.O.[Pb+2]` the Potency was “inactive”.
With `CCCCCCCCCCCCCCn1cc[n+](C)c1` the Potency was 17.3 µM (active) and 24.1 µM (active).
With `COc1nc(C)nc(NC(=O)NS(=O)(=O)c2ccccc2Cl)n1` the Potency was “inactive”.
With `CC(=O)[O][Sn]([c]1ccccc1)([c]1ccccc1)[c]1ccccc1` the Potency was 54.5 nM (active).
For `O=C(Nc1ccc(F)cc1F)c1cccnc1Oc1cccc(C(F)(F)F)c1`, the Potency was “inactive”.
In the case of `CNN`, the Potency is reported as “inactive”.
With `Clc1cc(Cl)c(-c2cc(Cl)c(Cl)cc2Cl)cc1Cl` the Potency was “inactive”.
With `C=CC(=C)C` the Potency was “inactive”.
In the case of `Clc1ccc(C(c2ccc(Cl)cc2)C(Cl)Cl)cc1`, the Potency is reported as “inactive”.

Experiment: qHTS assay to identify small molecule antagonists of the sonic hedgehog signaling (Shh) pathway - cell viability counter screen (AID 1259367); further: nearly all actives have a fitted effect of over 55% in size; further: potency means the concentration at half of the fitted maximal effect
Conditions: NIH/3T3 Gli1-Luc viability, CellTiter-Fluor, 24 h; series mostly up to 92.4 µM
In short: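 Viability was read by CellTiter-Fluor fluorescence in the same wells, reagent added 23 hr into compound treatment and incubated 1 hr at 37C. The 3T3 Gli1-Luc reporter cells (2,000/well) received conditioned medium after compound and ran 24 hr.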
In the case of `C#CCO`, the Potency is reported as “inactive”.
For `CC(=O)[O-].CC(=O)[O-].O.O.[Zn+2]`, the Potency was “inactive”.
For `COC(=O)c1ccccc1S(=O)(=O)NC(=O)Nc1nc(C)nc(OC)n1`, the Potency was “inactive”.
For `CCOC(=O)CCN(SN(C)C(=O)Oc1cccc2c1OC(C)(C)C2)C(C)C`, the Potency was “inactive”.
For `[Cl-].[Cl-].[Sn+2]`, the Potency was “inactive”.
For `CCn1cc[n+](C)c1` (tested in a mixture with another compound), the Potency was “inactive”.
With `CCCCn1cc[n+](C)c1` (tested in a mixture with another compound) the Potency was “inactive”.
With `CC(C)C(Nc1ccc(C(F)(F)F)cc1Cl)C(=O)OC(C#N)c1cccc(Oc2ccccc2)c1` (stereo not drawn) the Potency was “inactive”.
With `Cc1c([N+](=O)[O-])cc2c(c1[N+](=O)[O-])C(C)(C)CC2(C)C` the Potency was “inactive”.
With `CCC1COC(Cn2cncn2)(c2ccc(Cl)cc2Cl)O1` (stereo not drawn) the Potency was “inactive”.
For `CSSC`, the Potency was “inactive”.
With `C#CC1(O)CCCCC1` the Potency was “inactive”.
For `CN=C=O`, the Potency was “inactive”.
In the case of `CN`, the Potency is reported as “inactive”.
With `CCCCON=O` the Potency was “inactive”.
In the case of `Nc1cc(Cl)ccc1Cl`, the Potency is reported as “inactive”.
In the case of `CSC1=N[C@@](C)(c2ccccc2)C(=O)N1Nc1ccccc1`, the Potency is reported as “inactive”.
For `CCCC[N+]1(C)CCCC1` (tested in a mixture with another compound), the Potency was “inactive”.
With `C=CCOC(=O)c1ccccc1N` the Potency was “inactive”.
In the case of `CCOP(=S)(OCC)SC(CCl)N1C(=O)c2ccccc2C1=O` (stereo not drawn), the Potency is reported as “inactive”.
In the case of `CC(=O)[O-].CC(=O)[O-].O.O.O.[Pb+2]`, the Potency is reported as “inactive”.
For `CCCCCCCCCCCCCCn1cc[n+](C)c1`, the Potency was 19.4 µM (active) and 27 µM (active).
For `CC(=O)[O][Sn]([c]1ccccc1)([c]1ccccc1)[c]1ccccc1`, the Potency was 109 nM (active).
With `O=C(Nc1ccc(F)cc1F)c1cccnc1Oc1cccc(C(F)(F)F)c1` the Potency was “inactive”.
In the case of `C=CC(=C)C`, the Potency is reported as “inactive”.
For `Clc1ccc(C(c2ccc(Cl)cc2)C(Cl)Cl)cc1`, the Potency was “inactive”.

Experiment: qHTS assay to identify small molecule agonists of the sonic hedgehog signaling (Shh) pathway (AID 1259368; calls by dose curve;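 further: NIH/3T3-derived 3T3Gli1-Luc cells carrying a stable Gli1-driven firefly luciferase reporter; nearly all actives have a fitted effect of over 15% in size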)
Conditions: NIH/3T3 Gli1-Luc reporter, luciferase, 24 h; series mostly up to 92.4 µM
In short: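 Following a 24 hr incubation with DMSO-dissolved compounds at 37 C, 5% CO2, Gli1-Luc NIH/3T3-derived cells received luciferase reagent for 30 min at room temperature prior to luminescence measurement.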
For `C#CCO`, the Potency was “inactive”.
With `CC(=O)[O-].CC(=O)[O-].O.O.[Zn+2]` the Potency was “inactive”.
For `COC(=O)c1ccccc1S(=O)(=O)NC(=O)Nc1nc(C)nc(OC)n1`, the Potency was “inactive”.
In the case of `CCOC(=O)CCN(SN(C)C(=O)Oc1cccc2c1OC(C)(C)C2)C(C)C`, the Potency is reported as “inactive”.
In the case of `[Cl-].[Cl-].[Sn+2]`, the Potency is reported as “inactive”.
In the case of `CCn1cc[n+](C)c1` (tested in a mixture with another compound), the Potency is reported as “inactive”.
With `CCCCn1cc[n+](C)c1` (tested in a mixture with another compound) the Potency was “inactive”.
For `C#CCC1=C(C)C(OC(=O)C2C(C=C(C)C)C2(C)C)CC1=O` (stereo not drawn), the Potency was “inactive”.
In the case of `CO/N=C(/C1=NOCCO1)c1ccccc1Oc1ncnc(Oc2ccccc2Cl)c1F`, the Potency is reported as “inactive”.
With `CC1(C)C(C=C(Cl)Cl)C1C(=O)OC(C#N)c1ccc(F)c(Oc2ccccc2)c1` (stereo not drawn) the Potency was “inactive”.
With `CCOP(=O)(OCC)Oc1cc(C)nc(C(C)C)n1` the Potency was “inactive”.
For `Clc1ccc(C(Cl)(Cl)Cl)cc1Cl`, the Potency was “inactive”.
For `Cc1c([N+](=O)[O-])cc2c(c1[N+](=O)[O-])C(C)(C)CC2(C)C`, the Potency was “inactive”.
With `CCC1COC(Cn2cncn2)(c2ccc(Cl)cc2Cl)O1` (stereo not drawn) the Potency was “inactive”.
For `CCCN`, the Potency was “inactive”.
For `CSSC`, the Potency was “inactive”.
For `C#CC1(O)CCCCC1`, the Potency was “inactive”.
With `CN=C=O` the Potency was “inactive”.
With `CNC(=O)CSP(=O)(OC)OC` the Potency was “inactive”.
With `CN` the Potency was “inactive”.
With `CCCCON=O` the Potency was “inactive”.
For `CCCCC(CC)COC(=O)OOC(C)(C)C` (stereo not drawn), the Potency was “inactive”.
With `Nc1cc(Cl)ccc1Cl` the Potency was “inactive”.
In the case of `CSC1=N[C@@](C)(c2ccccc2)C(=O)N1Nc1ccccc1`, the Potency is reported as “inactive”.
With `CCCC[N+]1(C)CCCC1` (tested in a mixture with another compound) the Potency was “inactive”.
With `CCC(C)Nc1c([N+](=O)[O-])cc(C(C)(C)C)cc1[N+](=O)[O-]` (stereo not drawn) the Potency was “inactive”.
With `C=CCOC(=O)c1ccccc1N` the Potency was “inactive”.
For `CCOP(=S)(OCC)SC(CCl)N1C(=O)c2ccccc2C1=O` (stereo not drawn), the Potency was “inactive”.
With `C[C@]12Cc3cn[nH]c3C[C@@H]1CC[C@@H]1[C@@H]2CC[C@@]2(C)[C@H]1CC[C@]2(C)O` the Potency was “inactive”.
In the case of `CC(=O)[O-].CC(=O)[O-].O.O.O.[Pb+2]`, the Potency is reported as “inactive”.
For `CCCCCCCCCCCCCCn1cc[n+](C)c1`, the Potency was “inactive”.
For `COc1nc(C)nc(NC(=O)NS(=O)(=O)c2ccccc2Cl)n1`, the Potency was “inactive”.
For `CC(=O)[O][Sn]([c]1ccccc1)([c]1ccccc1)[c]1ccccc1`, the Potency was “inactive”.
For `O=C(Nc1ccc(F)cc1F)c1cccnc1Oc1cccc(C(F)(F)F)c1`, the Potency was “inactive”.
With `CNN` the Potency was “inactive”.
For `Clc1cc(Cl)c(-c2cc(Cl)c(Cl)cc2Cl)cc1Cl`, the Potency was “inactive”.
In the case of `C=CC(=C)C`, the Potency is reported as “inactive”.
For `Clc1ccc(C(c2ccc(Cl)cc2)C(Cl)Cl)cc1`, the Potency was “inactive”.
